Screening results: PubChem BioAssay, National Center for Advancing Translational Sciences (NCATS)
GRP78 ERSR act: ER stress response induction in glioma. U87-MG GRP78 promoter luciferase reporter, 16 h. Potency, µM, without a hit: at the highest dose activation, most hits filed as activators. 420,000 compounds, 0.02% hits. AID 602332; also: series mostly up to about 76 µM; % of control where 0% means no effect; nearly all actives have a fitted effect of over 35% in size
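Stably transfected U87-MG human glioma cells carrying a GRP78-based luminescent sensor were seeded at 1000 cells/well, pin-dosed with compounds and incubated 16 h. Luciferase reagent was then added, and end-point luminescence was read after 10 min at room temperature.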
G9a inh: blocks human histone lysine methyltransferase G9a | Potency, µM (series often up to 102 µM), inactives show top-dose activity, negative = inhibition, most hits filed as inhibitors | Q96KQ7 | 350,000 compounds, 8.8% hits | G9a H3K9 monomethylation, AlphaScreen, 2 h; also: % is scaled to controls: 0 for no effect and ±100 for the full control effect; nearly all actives have a fitted effect of over 75% in size
Target sequence (Q96KQ7 913-1193 limits assumed): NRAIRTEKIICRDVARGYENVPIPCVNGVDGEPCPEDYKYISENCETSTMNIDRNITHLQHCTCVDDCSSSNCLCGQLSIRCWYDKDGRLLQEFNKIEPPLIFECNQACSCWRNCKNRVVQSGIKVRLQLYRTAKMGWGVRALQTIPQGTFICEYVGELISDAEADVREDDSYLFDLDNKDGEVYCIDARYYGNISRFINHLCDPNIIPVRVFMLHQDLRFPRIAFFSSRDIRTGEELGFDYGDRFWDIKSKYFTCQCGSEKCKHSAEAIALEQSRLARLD
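Quantitative HTS format: methyltransferase activity on a biotin-tagged H3K9 peptide is measured by AlphaScreen, using a rabbit anti-monomethyl-H3K9 antibody with streptavidin donor and anti-IgG acceptor beads. Final levels are 20 nM enzyme, 500 nM peptide, 20 uM SAM; 2 h RT.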
Sfp PPTase inh: inhibitors of Bacillus subtilis Sfp phosphopantetheinyl transferase; Q9F4F7; 310,000 compounds, 3.5% hits; Potency, µM, without a hit: largest response in the series, negative = inhibition, usual class: inhibitors; Biochemical Sfp PPTase activity, qHTS;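 also: the enzyme is Sfp with the accession as filed and its product quenches rhodamine fluorescence; 0% = enzyme reaction without inhibitor and -100% = no enzyme wells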
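Sfp 15 nM + cpd, 15 min RT; start w/ rhodamine-CoA 5 uM, BHQ-2-YbbR 12.5 uM (final); 50 mM Hepes pH 7.6, 10 mM MgCl2, 0.01% NP-40, 0.01% BSA; read 525/598 nm at 0 and 30 min.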
VDR inh: vitamin D3 receptor (human) inhibition; P11473; VDR-SRC2-3 peptide fluorescence polarization, 2 h; Potency, µM, for the others: max response, negative = inhibition, actives largely listed as inhibitors; 400,000 compounds, 0.93% hits; also: % is scaled to controls: 0 for no effect and ±100 for the full control effect
Target sequence (P11473 whole entry, looked up): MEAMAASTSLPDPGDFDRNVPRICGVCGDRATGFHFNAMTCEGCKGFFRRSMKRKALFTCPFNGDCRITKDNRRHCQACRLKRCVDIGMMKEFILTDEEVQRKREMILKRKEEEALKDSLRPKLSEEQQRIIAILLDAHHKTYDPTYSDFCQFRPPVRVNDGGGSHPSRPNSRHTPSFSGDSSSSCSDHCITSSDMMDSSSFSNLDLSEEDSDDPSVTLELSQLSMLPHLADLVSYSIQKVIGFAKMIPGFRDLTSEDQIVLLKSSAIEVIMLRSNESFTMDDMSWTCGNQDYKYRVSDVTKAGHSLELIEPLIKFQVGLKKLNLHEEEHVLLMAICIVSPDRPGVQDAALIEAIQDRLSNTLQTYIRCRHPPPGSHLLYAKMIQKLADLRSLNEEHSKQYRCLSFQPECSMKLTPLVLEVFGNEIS
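Inhibition of the VDR/SRC2-3 peptide interaction is quantified by fluorescence polarization. Compounds (23 nl, pintool) incubate with the reagents for 2 hours at ambient room temperature.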
12-LOX inh: blocks human arachidonate 12S-lipoxygenase. P18054. purified 12hLO, xylenol orange hydroperoxide absorbance. Potency, µM (top dose mostly 108 µM), for inactives: top-dose activity change, negative = inhibition, actives largely listed as inhibitors. 580,000 compounds, 1.1% hits. AID 1671190; also: % is scaled to controls: 0 for no effect and ±100 for the full control effect
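Hydroperoxide product was detected by ferrous iron/xylenol orange as the 573 to 405 nm absorbance ratio. Arachidonic acid at 40 uM (final) was turned over for 30 min at room temperature by 150 nM human 12hLO, pH 7.0 Hepes buffer, after 15 min compound preincubation.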
An asterisk follows results filed as active; ? = inconclusive; / = no result shown; ! = a repeat was not active; [ ] = another dose, or the depositor's remark. The full list was thinned out, with hits kept by preference. Calls follow the shape of the dose curve; as a rule, active = well fitted curve in the direction sought with a large enough effect; inconclusive = small, poorly fitted or top-dose-only effect, or another doubt; inactive = no such curve, though single readings can be large; an effect the other way counts as inactive or inconclusive. Potency is read from the fitted curve at half-maximal effect.

SMILES	GRP78 ERSR act	G9a inh	Sfp PPTase inh	VDR inh	12-LOX inh
Cc1cc2oc(=O)cc(CN(C)Cc3ccccc3)c2cc1C(C)C	-4%	-7%[2.33 µM]	-15%	-13%	31%
N#C/C(=C/c1ccc(OCc2ccccc2C#N)c(Br)c1)c1ccccc1	/	/	/	/	7%
O=C(c1ccccc1)c1coc2ccc(O)c(CN3CCOCC3)c12	6%	27%[59 µM]	7%	-11%	0%
CCCCN(C(=O)CCC(=O)O)C1CC(=O)N(c2ccc(OCCC)cc2)C1=O (configuration not stated)	-4%	-1%[12.7 µM]	12%	10%	33%
CCn1c2ccccc2c2nnc(SCc3ccccc3)nc21	8%	23%	-12%	-6%	-16%
O=C(NC1CCOC1=O)C1CCCCC1 (configuration not stated)	/	/	/	/	4%
CC1CN(C(=O)/C(=C/c2ccco2)NC(=O)c2ccccc2)CC(C)O1 (configuration not stated)	?	35µM*	16%	-15%	-21%
COCCN(CC(=O)Nc1ccccc1C(F)(F)F)C(=O)/C=C/c1cc(Cl)c2c(c1)OCO2	-4%	6%[12.7 µM]	/	-22%	-81%
NC(=O)c1c(NC(=O)c2ccco2)sc2c1CCC2	2%	11%	-8%	15%	2%
COc1ccc(Nc2cc(C(=O)N3CCc4ccccc4C3)c3ccccc3n2)c(OC)c1	0%	18µM*	3%	4%	-10%
CCCCC(=O)NC(Nc1sc2c(c1C(N)=O)CCCC2)(C(=O)OCC)C(F)(F)F (configuration not stated)	-1%	50µM*	-4%	?	-7%
N/C(=N\OC(=O)c1ccccc1Cl)c1ccccn1	-10%	71µM*	16%	8%	5%
CNS(=O)(=O)c1ccc(C(=O)NCC2(c3ccccc3)CC2)cc1	/	/	/	/	4%
CC(C)Cn1c(-c2ccccc2)cnc1SC(C)C(=O)NC(N)=O (configuration not stated)	/	/	/	/	8%
Cc1ccc(S(=O)(=O)N2CC(O)CC2C(=O)O)cc1 (configuration not stated)	-4%	-3%	10%	-10%	-1%
COc1cccc2sc3cc(NCc4ccc(C)o4)ccc3c(=O)c12	1%	/	/	89µM*	?
S=C(Nc1ccc(Oc2ccccc2)cc1)NC1CCCCC1	-6%	-4%[59 µM]	-5%	-7%	?
CCC1CCCCN1CCNC(=O)c1cc2c(s1)CN(C1CCCC1)C2 (configuration not stated)	/	/	/	/	60%
CSc1ccc(CNc2ccc(Cl)cc2)cc1	6%	/	7%	-1%	5%
COc1nccnc1NS(=O)(=O)c1ccc(NC(=S)NC(=O)c2ccc(F)cc2)cc1	-5%	?	50µM*	-6%	35µM*
Clc1ccc(-c2csc(NNC3=NCCCCC3)n2)cc1	?	5%[2.33 µM]	56µM*	50µM*	?
NS(=O)(=O)c1ccc(N/N=C/C2CCCCC2)c([N+](=O)[O-])c1	/	/	/	/	33%
Cc1ccc(C)c(N2CC(c3nc4ccccc4[nH]3)CC2=O)c1 (configuration not stated)	/	/	/	/	20%
CCNC1=C(Cl)C(=O)c2ccccc2C1=O	3%	?	-7%	-9%	-3%
O=C(O)CCc1ccc(S(=O)(=O)NCCc2ccc(Cl)cc2)cc1	/	/	/	/	-27%
SMILES	GRP78 ERSR act	G9a inh	Sfp PPTase inh	VDR inh	12-LOX inh
CC1CC(C)(C)NC(=S)N1CC(=O)NCc1ccc(Cl)cc1 (configuration not stated)	-5%	28µM*	-7%	-12%	?
Cc1nn(-c2ccccc2)c2nc(-c3ccncc3)cc(C(=O)NCc3ccco3)c12	3%	50µM*	-25%	-19%	0%
CC(C)(C)c1ccc(NNC(=O)C2CCC2)cc1	-3%	14µM*	6%	-11%	-16%
N#Cc1ccc(Cl)cc1NC(=S)NCCc1ccccc1	/	/	/	/	23%
COc1ccc(CN(C)Cc2cc(=O)oc3cc(C)c(C(C)C)cc23)cc1OC	-4%	89µM*	?	-11%	?
CC(NS(=O)(=O)c1ccc2c(c1)CCN2C(=O)N1CCCC1)C(=O)Nc1ccccc1 (configuration not stated)	/	/	/	/	-7%
Cc1ccc(C(CNC(=O)c2cc3ccccc3oc2=O)N2CCCC2)o1 (configuration not stated)	/	/	/	/	2%
COCC(=O)NC1CCC12CCN(Cc1ccc(F)cc1F)CC2 (configuration not stated)	/	/	/	/	15%
Cc1ccc(CN2CC(C(=O)NCCc3ccncc3)C3(CCOCC3)C2)s1 (configuration not stated)	/	/	/	/	138%
COc1ccc(N2CCN(CCCNC(=O)c3cc(Nc4ccc(OC)cc4OC)nc4ccccc34)CC2)cc1	-2%	13µM*	/	0%	?
CC1CC(C)(C)Nc2c(O)cccc21 (configuration not stated)	/	/	/	/	28%
CCOc1ccc(NC(=O)C2CSC(c3ccncc3)=N2)cc1 (configuration not stated)	0%	50µM*	-11%	?	10%
CCCn1cnc2cc(NCc3ccccc3OCC)ccc21	1%	1.8µM*	/	-5%	-16%
COCCNC(=S)N/N=C(\C)CCc1ccc2c(c1)OCO2	-1%	50µM*	40µM*	0%	282%
CCCCCCC(=O)N(O)C1CC(=O)N(c2ccc(Br)cc2)C1=O (configuration not stated)	10%	0.63µM*	22µM*	?	-57%
C/C(=N/Nc1ccc(S(N)(=O)=O)cc1[N+](=O)[O-])c1ccc(C#N)cc1	/	/	/	/	63%
Cc1cccc(NC(=O)Nc2c[nH]c(=O)[nH]c2=O)c1	/	/	/	/	-3%
CC(C)(C)C(=O)OCC1CCC[N+]2(C)CCCCC12 (configuration not stated)	/	/	/	/	28µM*
CC1=CC(=Nc2c(C)n(C)n(-c3ccccc3)c2=O)C=CC1=O	/	10µM*	8.9µM*	/	/
Cc1ccc(NS(=O)(=O)c2cccc(C(=O)NN3CCOCC3)c2)cc1	/	/	-23%	/	-11%
Cc1nccn1CC(=O)N1C[C@@H](COCC2CC2)[C@H](c2ccncc2)C1	/	/	/	/	51%
O=C(O)c1cccc(-c2ccc(/C=N/Nc3nn[nH]n3)o2)c1	3%	45µM*	45µM*	1%	7%
COCCNC(=O)NC(=O)CSc1nc(C)c(C)c(C)n1	-4%	45µM*	-11%	-25%	5%
C=CCc1cccc2cc(C(=O)Nc3ccccc3C(=O)O)c(=O)oc12	0%	13µM*	-5%	3%	?
CCC(=O)N1CCN(c2cc(N3CCCC3)c(F)cc2[N+](=O)[O-])CC1	-3%	/	/	-7%	-18%
SMILES	GRP78 ERSR act	G9a inh	Sfp PPTase inh	VDR inh	12-LOX inh
COC(=O)c1ccc(-n2c(CCC(=O)O)ccc2-c2ccc(C)cc2)cc1	4%	14µM*!	5%	?	-33%
NC(=O)c1c(NC(=S)Nc2ccccc2)sc2c1CCCC2	-1%	6.3µM*	56µM*	?	35µM*
O=C(O)c1cccc(N2C(=O)c3cc([N+](=O)[O-])cc4cc([N+](=O)[O-])cc(c34)C2=O)c1	-11%	/	-28%	56µM*	-9%
C=CCn1cccc(C(=O)Nc2ccc(N(C)C)cc2)c1=O	-2%	13µM*	10%	8%	/
CCC(=O)N(C1CCOCC1)C1CCN(Cc2ccc(C)cc2)CC1	/	/	/	/	-6%
Cc1ccc(CNC(=O)/C=C/c2ccc(Br)o2)cc1	0%	1.4µM*	28µM*	-5%	?
CN(C)c1ccc(-c2nc(-n3ccnc3)c3ccccc3n2)cc1	-11%	5%[0.501 µM]	-3%	25µM*	?
